Experimental data reported in PubChem BioAssay.
Several values for one entry are separate records, joined by “and”; a condition that tells them apart may be missing. Identical values can stand only once. Records with an inconclusive call do not appear. Activity calls are given as the source filed them. Unless noted, no stated cut-off is given here; in the data, active means inhibition above about 80%; inactive means the rest.

Key:
[1] = viability loss in pontine glioma line – cell-based, SU-DIPG-XVII, MIPE5.0, CellTiter-Glo, qHTS, dose response (AID 1347060; cut-off not given, nearly all actives have AC50 up to about 26 µM;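 on AC50: cells exposed to compound for 48 hours before viability readout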); details: CellTiter-Glo ATP luminescence
[2] = viability loss in pontine glioma line – cell-based, SU-DIPG-XIII, MIPE4.0, CellTiter-Glo, qHTS, dose response (AID 1347061; cut-off not given, nearly all actives have AC50 up to about 37 µM;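 further: cells exposed to compound for 48 hours before readout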); details: CellTiter-Glo ATP luminescence
[3] = viability loss in pontine glioma line – cell-based, JHH-DIPG-1, MIPE4.0, CellTiter-Glo, qHTS, dose response (AID 1347062; cut-off not given, nearly all actives have AC50 up to about 27 µM;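 on AC50: cells exposed to compound for two days before readout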); details: JHH-DIPG-1 viability, CellTiter-Glo ATP luminescence
[4] = viability loss in pontine glioma line – cell-based, SU-DIPG-IV, MIPE4.0, CellTiter-Glo, qHTS, dose response (AID 1347063; cut-off not given, nearly all actives have AC50 up to about 30 µM;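 further: compound exposure lasted 48 hours before the viability readout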); details: CellTiter-Glo ATP luminescence
[5] = JHH-DIPG-1 glioma cell viability, MIPE5.0 library, CellTiter-Glo luminescence, qHTS (AID 1347067; cut-off not given, nearly all actives have AC50 up to about 26 µM;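 further: cells exposed to compound for 48 hours before readout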); details: JHH-DIPG-1 glioma viability, CellTiter-Glo ATP luminescence
[6] = growth inhibition of DIPG cells – cell-based, MIPE5.0 library, qHTS (AID 1347068; cut-off not given, nearly all actives have IC50 up to about 30 µM); details: SU-DIPG-XXV viability
[7] = viability loss with induced miR-34 in A549 – imaging, A549 dox-inducible miR-34, nuclei and caspase counts, primary screen (AID 1347080;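 active means compounds whose cell count with miR-34 switched on is under 0.7 times the count with it off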); details: A549 miR-34 inducible, Hoechst nuclei count, 48 h
[8] = MELAS cybrid and Rieske KO viability enhancers – cell-based, MELAS cybrids, Rieske KO mouse fibroblasts, CellTiter-Glo, primary screen (AID 1508586;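 active means mean z-score across replicates of 1.96 or higher in either the MELAS or the Rieske mutant cell line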;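 further: z relative to plate mean and SD of compound and empty wells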); details: low glucose
[9] = growth inhibition, single agent or in combination, cell-based, chromothripsis tumors, cisplatin or BGB combos (AID 1671449); details: LFS_MB_P medulloblastoma cells;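 further: cells exposed for 96 hours; 0% = vehicle DMSO and 100% = killing by high DMSO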
[10] = growth inhibition, single agent and combos, cell-based, chromothripsis tumors, cisplatin or BGB combos (AID 1671450); details: HDN33 neuroblastoma cells, stronger effect = higher value;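 further: cells exposed to compound for four days; 0% = vehicle DMSO and 100% = cell killing by high DMSO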
[11] = growth inhibition, single agents and combos, ICB984, cell-based, cisplatin or BGB combos, synergistic combos for chromothripsis tumors (AID 1671451; call rule not given here;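 further: cells exposed for 96 hours before readout; 0% = vehicle DMSO and 100% = killing by high DMSO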); details: ICB984 medulloblastoma cells, drug combinations, stronger effect = higher value
[12] = growth inhibition, single agents and combos, HTB85, cell-based, BGB or cisplatin IC20 combos, synergistic combos for chromothripsis tumors (AID 1671453); details: HTB85 osteosarcoma cells, drug combinations, stronger effect = higher value;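 further: cells exposed for 96 hours before readout; 0% = vehicle DMSO and 100% = high DMSO killing control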
[13] = growth inhibition, MDA-MB-436, cell-based, BGB or cisplatin combos, synergistic combos for chromothripsis tumors (AID 1671458; call rule not given here;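 further: cells exposed for 96 hours; 0% = vehicle DMSO and 100% = killing by high DMSO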); details: MDA-MB-436 breast carcinoma growth inhibition, drug combinations, stronger effect = higher value
[14] = BT084 cell growth, single and combined drugs, ICGC_MB145, cisplatin and BGB IC40 combos (AID 1671461); details: BT084 medulloblastoma cells, drug combinations, stronger effect = higher value;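 further: cells exposed to drugs for 96 hours; 0% = vehicle DMSO and 100% = high DMSO full killing control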
[15] = RCMB18 cell growth, single agent and combined, cisplatin and BGB IC40 combos (AID 1671462); details: RCMB18 medulloblastoma cells, stronger effect = higher value;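 further: cells exposed to compound for four days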
[16] = viability loss in pontine glioma line – cell-based, SU-DIPG-XIII, MIPE5.0, CellTiter-Glo, qHTS, dose response (AID 1347064; cut-off not given, nearly all actives have AC50 up to about 23 µM); details: CellTiter-Glo ATP luminescence
[17] = viability loss in pontine glioma line – cell-based, SU-DIPG-XXV, MIPE5.0, CellTiter-Glo, qHTS, dose response (AID 1347065; cut-off not given, nearly all actives have AC50 up to about 26 µM;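 further: cells exposed to compound for 48 hours before ATP readout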); details: CellTiter-Glo ATP luminescence
[18] = growth inhibition of DIPG cells – cell-based, MIPE4.0 library, CellTiter-Glo luminescence, qHTS (AID 1347066; cut-off not given, nearly all actives have AC50 up to about 30 µM;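 further: cells exposed to compound for 48 hours before readout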); details: SU-DIPG-VI viability, CellTiter-Glo ATP luminescence
[19] = compounds altering HSF1 focus formation in cells – imaging, Selleck Cancer Library (AID 1347162; in the data active means plate-normalised HSF1 focus index below about 0.46); details: human cells, HSF1 nuclear foci imaging, at 10 µM; SSMD: measured here: HSF1 foci SSMD mean; cell count: measured here: cell number; plate-normalised HSF1 focus index: stronger effect = lower value
[20] = stronger effect = lower value, cell number ratio, induced over uninduced
[21] = measured here: relative caspase fold change +Dox/-Dox
[22] = measured here: total cells with miR-34 induction, stronger effect = lower value
[23] = measured here: total cells without miR-34 induction
[24] = MELAS cybrid survival, CellTiter-Glo 48 h, stronger effect = higher value
[25] = Rieske KO mouse fibroblast survival, CellTiter-Glo 72 h

For `CN1CCc2c(c3ccccc3n2Cc2ccc(C(=O)NO)cc2)C1`, the AC50 [1] was 23.5 µM (active), the outcome [2] was “inactive” and the AC50 [3] was 23.5 µM (active). For the same molecule, the AC50 [4] was 20.9 µM (active), the AC50 [5] was 20.9 µM (active) and the outcome [6] was “inactive”. For the same molecule, the fold change [7, 20] was 0.909 (inactive) and 0.928 (inactive), the fold change [7, 21] was 0.692 and 0.727 and the cell count [7, 22] was 8690 and 9370. For the same molecule, the cell count [7, 23] was 9560 and 10100, the z-score [8, 24] was -0.421 (inactive) and -0.386 (inactive) and the z-score [8, 25] was 1.15 and -0.701. For the same molecule, the inhibition ([9]; at 0.5 µM, stronger effect = higher value) was -24.1% (inactive) and -14.7% (inactive), the inhibition ([9]; measured here: combination with BGB IC20, at 0.005 µM) was -28.6% and -21.3% and the inhibition ([9]; measured here: combination with BGB IC40, at 0.005 µM) was -40.9% and -27%. The inhibition ([9]; measured here: combination with BGB IC40, at 0.05 µM) was -19.2% and -45.3%, the inhibition ([9]; measured here: combination with cisplatin, at 0.5 µM, stronger effect = higher value) was -23.9% and 9.39% and the inhibition ([9]; measured here: combination with cisplatin, at 5 µM, stronger effect = higher value) was -11.8% and 7.46%. For the same molecule, the inhibition ([10]; BGB combo, at 5 µM) was 2.45% and 27.4%, the inhibition ([10]; at 0.5 µM) was 4.53% (inactive) and -0.32% (inactive) and the inhibition ([10]; cisplatin combo, at 5 µM) was 19.6% and 28.9%. For the same molecule, the inhibition ([10]; measured here: with BGB IC20 combination, at 0.5 µM) was -5.55% and 4.06%, the inhibition ([10]; measured here: with cisplatin IC20 combination, at 0.5 µM) was 15% and 5.2% and the inhibition ([10]; single agent, at 5 µM) was 25.9% and 54.8%. The inhibition ([11]; BGB IC20 combo, at 0.005 µM) was 22.3% and -11.7%, the inhibition ([11]; BGB IC40 combo, at 0.005 µM) was -10.2% and -27.7% and the inhibition ([11]; BGB IC40 combo, at 0.05 µM) was -9.66% and -9.28%. For the same molecule, the inhibition ([11]; at 0.5 µM) was -11.2% (inactive) and -22.9% (inactive), the inhibition ([11]; cisplatin combo, at 0.05 µM) was -15.3% and -13.2% and the inhibition ([11]; cisplatin combo, at 0.5 µM) was -16.4% and -10.9%. The inhibition ([11]; cisplatin combo, at 5 µM) was -14% and -10.1%, the inhibition ([11]; measured here: 5 uM single agent, at 5 µM) was -11.5% and -12.4% and the inhibition ([12]; at 0.5 µM) was 0.33% (inactive) and -0.18% (inactive). The inhibition ([12]; measured here: with BGB IC20, at 0.5 µM) was 0.483% and -9.65%, the inhibition ([12]; measured here: with BGB IC20, at 5 µM) was 26.3% and 10.4% and the inhibition ([12]; measured here: with cisplatin IC20, at 0.5 µM) was -3.56% and 12.2%. The inhibition ([12]; measured here: with cisplatin IC20, at 5 µM) was 24.2% and 27.5%, the inhibition ([12]; single agent, at 5 µM) was 18.4% and 13.9% and the inhibition ([13]; at 0.5 µM) was -13.8% (inactive) and -2.54% (inactive). For the same molecule, the inhibition ([13]; measured here: BGB combination, at 0.5 µM) was -10.6% and -7.29%, the inhibition ([13]; measured here: BGB combination, at 5 µM) was -5.66% and 0.993% and the inhibition ([13]; measured here: cisplatin combination, at 0.5 µM) was -25.1% and 2.46%. The inhibition ([13]; measured here: cisplatin combination, at 5 µM) was -15.3% and 18.8%, the inhibition ([14]; at 0.5 µM) was 2.15% (inactive) and 0.779% (inactive) and the inhibition ([14]; cisplatin combination, at 0.5 µM) was 8.01% and -20.4%. The inhibition ([14]; cisplatin combination, at 5 µM) was -145% and 19.9%, the inhibition ([14]; measured here: BGB IC40 combination 0.05 uM, at 0.05 µM) was -20.5% and 21.4% and the inhibition ([14]; single agent, at 5 µM) was 2.48% and 3.3%. For the same molecule, the inhibition ([15]; at 0.5 µM) was -9.94% (inactive) and 3.3% (inactive), the inhibition ([15]; cisplatin combo, at 5 µM) was 1.27% and 18.1% and the inhibition ([15]; measured here: BGB IC40 combination, at 0.05 µM) was -31.8% and 8.24%. The inhibition ([15]; measured here: combination with cisplatin, at 0.5 µM) was -21.5% and 43% and the inhibition ([15]; single agent, at 5 µM) was 12.1% and 14.4%.
In the case of `C[C@]12CC[C@H](O)CC1=CC[C@@H]1[C@@H]2CC[C@]2(C)C(c3cccnc3)=CC[C@@H]12`, the outcome [1] is reported as “inactive”, the outcome [2] is reported as “inactive” and the outcome [3] is reported as “inactive”. For the same molecule, the outcome [16] was “inactive”, the outcome [17] was “inactive” and the outcome [18] was “inactive”. For the same molecule, the outcome [5] was “inactive”, the SSMD [19] was 1.68 and the cell count [19] was 7310. The plate-normalised HSF1 focus index [19] was 1.06 (inactive).
In the case of `O=C(O)CCCc1c[nH]c2ccccc12`, the outcome [1] is reported as “inactive”, the outcome [2] is reported as “inactive” and the outcome [3] is reported as “inactive”. For the same molecule, the outcome [16] was “inactive”, the outcome [17] was “inactive” and the outcome [18] was “inactive”. For the same molecule, the outcome [5] was “inactive”, the outcome [6] was “inactive” and the fold change [7, 20] was 0.897 (inactive) and 0.923 (inactive). For the same molecule, the fold change [7, 21] was 0.369 and 0.81, the cell count [7, 22] was 8600 and 8570 and the cell count [7, 23] was 9590 and 9280. For the same molecule, the z-score [8, 24] was 0.687 (inactive) and -0.261 (inactive) and the z-score [8, 25] was 0.218 and 0.556.
